Where “and” joins values, the source holds several entries; their conditions need not be identical. Equal values may be shown once. Results filed as inconclusive are left out. Calls of active or inactive are those of the source. Unless noted, calls follow the shape of the dose curve; as a rule, active = well fitted curve in the direction sought with a large enough effect; inconclusive = small, poorly fitted or top-dose-only effect, or another doubt; inactive = no such curve, though single readings can be large; an effect the other way counts as inactive or inconclusive.
Assays:
[1] = Cell Viability - HepG2 (AID 433; calls by dose curve;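 also: potency is read from the fitted curve at half-maximal effect; cells exposed to compound for 40 hours; potency for ATP loss meaning cytotoxicity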); details: qHTS
Procedure, shortened: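 Read-out is luciferase-based quantitation of cellular ATP as a measure of viable HepG2 cells after 40 h treatment at 37 °C. Signal decrease is scaled between DMSO-only and 100 uM tamoxifen controls, with AC50 fitted by the Hill equation.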

[2] = Cell Viability - MRC5 (AID 434; calls by dose curve;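 also: potency is read from the fitted curve at half-maximal effect; cells exposed to compound for 40 hours at 37 °C; potency reflects cytotoxicity seen as loss of intracellular ATP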); details: MRC5 lung fibroblast viability, qHTS
Procedure, shortened: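 AC50 values come from Hill-equation fits of intracellular ATP loss, measured by CellTiter-Glo luminescence. Normal lung fibroblasts (MRC5) had 40 hr compound treatment at 37 C, normalized between DMSO and 100 uM tamoxifen.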

[3] = Cell Viability - HUV-EC-C (AID 542); details: HUV-EC-C endothelial cell viability, qHTS; series mostly up to 92.2 µM;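 also: cells exposed to compound for 40 hours; % is scaled to controls: 0 for no effect and ±100 for the full control effect; nearly all actives have a fitted effect of over 35% in size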
Procedure, shortened: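 Cells were seeded at 1000 per well and incubated 5 hr at 37 °C before compound addition. After 40 hr at 37 °C, CellTiter-Glo reagent was added for 20 min and luminescence read. AC50 values came from Hill-equation modelling.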

[4] = Cellular Toxicity (caspase-3) Mesangial (AID 660); details: mesangial cells, normalized: DMSO 0%, 100 µM tamoxifen 100%; series mostly up to 91.7 µM;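 also: combined caspase 3 and 7 activity read by Caspase-Glo luminescence; cells exposed to compound for 16 h before the caspase read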
Procedure, shortened: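 Seed cells derived from normal human renal glomeruli, incubate 5 h, add compounds across concentrations and incubate 16 h at 37 °C. Caspase 3/7 activation is then quantified by luciferase light, with AC50 derived by Hill modeling.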

[5] = Cell Viability - LYMP2-001 (AID 921); details: LYMP2-001 lymphoblastoid cell viability; series mostly up to 92.2 µM;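 also: cells exposed to compound for 24 h at 37 °C; nearly all actives have a fitted effect of over 70% in size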; also: potency is read from the fitted curve at half-maximal effect
Procedure, shortened: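 Steps: seed 2500 lymphoblastoid cells/well; 5 hr, 37 C; add compound; 24 hr, 37 C; CellTiter-Glo reagent, 30 min room temperature; read luminescence. Concentration-response modeled by Hill equation for AC50.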

[6] = MultiTox-Fluor Cytotoxicity Assay - LYMP1-002 - Dead Cells (AID 960); details: LYMP1-002 lymphoblastoid cells, dead-cell protease fluorescence; series mostly up to 46.1 µM;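 also: 0% = DMSO and 100% = tetraoctylammonium bromide; nearly all actives have a fitted effect of over 60% in size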
Procedure, shortened: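 Cells were plated, rested 5 hr, then treated with compound dilution series for 16 hr at 37 C. After adding substrate reagent and 60 min at room temperature, dead-cell protease fluorescence gave concentration-response curves fitted by the Hill equation.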

[7] = Cell Viability - LYMP2-011 (AID 969); details: LYMP2-011 lymphoblastoid cells viability; series mostly up to 92.2 µM; also: nearly all actives have a fitted effect of over 60% in size; also: potency is read from the fitted curve at half-maximal effect
Procedure, shortened: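 In this qHTS cytotoxicity format, compounds are tested across concentrations on human lymphoblastoid cells in complete medium for 24 hours at 37 C. Viability is taken as cellular ATP measured by luciferase luminescence.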

[8] = Cell Viability - LYMP2-013 (AID 970); details: LYMP2-013 lymphoblastoid cells viability; series mostly up to 92.2 µM;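 also: cells exposed to compound for 24 h at 37 °C; nearly all actives have a fitted effect of over 55% in size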; also: potency is read from the fitted curve at half-maximal effect
Procedure, shortened: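 Cytotoxicity is scored as a concentration-dependent drop in intracellular ATP in human lymphoblastoid cells after 24 hr compound exposure at 37 C. ATP is quantified by luciferase luminescence, and AC50 values come from Hill-equation modeling.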

[9] = Cell Viability - LYMP2-021 (AID 974); details: LYMP2-021 lymphoblastoid cells viability; series mostly up to 92.2 µM;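 also: compound exposure lasts 24 hours at 37 °C; nearly all actives have a fitted effect of over 55% in size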; also: potency is read from the fitted curve at half-maximal effect
Procedure, shortened: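 Loss of cellular ATP, measured with a luciferase-based CellTiter-Glo readout, serves as the toxicity signal in human lymphoblastoid cells treated for 24 hours at 37 C. Potency is reported as AC50 from a standard Hill model.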

[10] = Cell Viability - LYMP2-006 (AID 978); details: LYMP2-006 lymphoblastoid cell viability, qHTS; series mostly up to 92.2 µM; also: % is scaled to controls: 0 for no effect and ±100 for the full control effect; nearly all actives have a fitted effect of over 60% in size
Procedure, shortened: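 Cells are seeded at 2500 per well and rested 5 hr at 37 C. Compounds are added across a concentration series for 24 hr at 37 C, after which ATP is quantified by luciferase luminescence.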

[11] = Cell Viability - LYMP2-010 (AID 981); details: LYMP2-010 lymphoblastoid cell viability, qHTS; series mostly up to 92.2 µM; also: nearly all actives have a fitted effect of over 55% in size; also: potency is read from the fitted curve at half-maximal effect
Procedure, shortened: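 Steps: seed 2500 LYMP2-010 cells per well; incubate 5 hr at 37 C; add compound; incubate 24 hr at 37 C; add CellTiter-Glo, wait 30 min at room temperature; read luminescence. Concentration-response fitted to Hill equation for AC50.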

[12] = Cell Viability - LYMP2-020 (AID 986); details: series mostly up to 92.2 µM;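 also: cells exposed to compound for 24 h at 37 °C; nearly all actives have a fitted effect of over 55% in size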; also: potency is read from the fitted curve at half-maximal effect
Procedure, shortened: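 Seed 2500 cells per well and incubate 5 hr at 37 C. Add compounds at a concentration series and incubate 24 hr at 37 C. Add CellTiter-Glo, wait 30 min at RT, read luminescence, and fit a Hill curve for AC50.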

[13] = Cell Viability - LYMP2-024 (AID 988); details: LYMP2-024 lymphoblastoid cell viability; series mostly up to 92.2 µM; also: nearly all actives have a fitted effect of over 60% in size; also: potency is read from the fitted curve at half-maximal effect
Procedure, shortened: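 qHTS cytotoxicity, human lymphoblastoid line, complete medium; 24 h cpd treatment, 37 C; CellTiter-Glo ATP luminescence readout; tetraoctylammonium bromide positive control; AC50 via Hill fit.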

[14] = Cell Viability - LYMP1-002 - Assay at 24 hr (AID 993); details: LYMP1-002 lymphoblastoid cells viability; series mostly up to 92.2 µM; also: % is scaled to controls: 0 for no effect and ±100 for the full control effect
Procedure, shortened: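 Acute toxicity is measured as concentration-dependent loss of cellular ATP in a human lymphoblastoid line (Coriell LYMP1-002) after 24 h treatment in complete medium. ATP is quantified by luciferase luminescence and AC50 derived by Hill modelling.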

[15] = qHTS assay for small molecule activators of the p53 signaling pathway (AID 651743; active = well fitted activation curve with a large enough effect in the signal ratio, not every such curve was filed as active; the % refers to the signal ratio; also: % of control where 0% means no effect); details: HCT-116 p53RE-bla, beta-lactamase FRET ratio, 16 h; activation: stronger effect = higher value
Procedure, shortened: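 After 16 hours compound treatment at 37 C, HCT-116 cells stably expressing p53RE-driven beta-lactamase were loaded with LiveBLAzer B/G FRET substrate for 2 hours at room temperature. Fluorescence intensity served as the p53 activation read-out.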

[16] = target: Nuclear receptor ROR-gamma (Homo sapiens) (UniProt P51449); assay: qHTS assay for small molecule antagonists of the retinoid-related orphan receptor gamma (ROR-gamma) signaling pathway (AID 651802); details: ROR-gamma antagonist cell reporter assay; series mostly up to 92.2 µM
Procedure, shortened: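 Steps: cells dispensed; compound or DMSO transferred by pin tool; doxycycline added to induce the ROR response element-driven luciferase; plates held 16hr at 37C; ONE-Glo added and luminescence measured.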

[17] = qHTS assay for small molecule antagonists of the retinoid-related orphan receptor gamma (ROR-gamma) signaling pathway - cell viability counter screen (AID 720652; active = well fitted curve in the direction sought with a large enough effect in the repeat runs; an effect the other way counts as inactive or inconclusive;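 also: CHO reporter cells with doxycycline-induced ROR-gamma expression; compound exposure lasted 16 hr before ATP read; % is scaled to controls: 0 for no effect and ±100 for the full control effect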); details: RORgamma reporter cell line viability counter screen; series mostly up to 92.2 µM
Procedure, shortened: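 Steps: seed CHO cells bearing TET-inducible ROR and ROR response element-luciferase; rest 5 hr at 37 C; add compound, then doxycycline; incubate 16 hr; add CellTiter-Glo and read luminescence as ATP-based viability.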

[18] = qHTS assay for cell viability of the p53RE-bla HCT-116 cell line (AID 743292); details: p53RE-bla HCT-116 viability, ATP luminescence, 16 h; series mostly up to 95 µM
Procedure, shortened: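 ATP-based luminescence, 16 h compound exposure at 37 C, p53RE-bla HCT-116 cells at 4,000/well.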

[19] = qHTS assay for small molecule activators of the human pregnane X receptor (PXR) signaling pathway (AID 720659; call rule not given here; also: 0% is about no effect); details: DPX-2 HepG2 CYP3A4-luciferase, 24 h; series mostly up to 92.3 µM

Nuclear receptor ROR-gamma (Homo sapiens), sequence (P51449 whole entry, looked up): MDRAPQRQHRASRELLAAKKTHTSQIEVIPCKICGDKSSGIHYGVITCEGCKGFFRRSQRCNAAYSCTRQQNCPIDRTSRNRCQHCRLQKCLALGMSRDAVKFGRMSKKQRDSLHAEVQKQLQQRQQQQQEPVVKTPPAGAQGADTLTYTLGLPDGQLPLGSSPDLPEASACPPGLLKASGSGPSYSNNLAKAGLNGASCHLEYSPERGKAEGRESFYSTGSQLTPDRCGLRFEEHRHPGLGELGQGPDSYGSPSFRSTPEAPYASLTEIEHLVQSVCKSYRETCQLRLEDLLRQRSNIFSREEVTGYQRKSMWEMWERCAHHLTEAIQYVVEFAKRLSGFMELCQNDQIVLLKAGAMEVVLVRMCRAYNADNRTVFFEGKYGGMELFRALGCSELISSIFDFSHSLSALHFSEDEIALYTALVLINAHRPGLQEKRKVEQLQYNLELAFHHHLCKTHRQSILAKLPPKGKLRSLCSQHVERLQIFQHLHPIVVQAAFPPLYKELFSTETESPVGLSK

O=c1ccc(=O)[nH][nH]1
inactive: Potency [1] > 92 µM | Potency [2] > 92 µM | Potency [3] | outcome [4] | Potency [5] | Potency [6] | Potency [7] | Potency [8] | Potency [9] | Potency [10] | Potency [11] | Potency [12] | Potency [13] | Potency [14] | activation [15] -0.833% and -3.13% | Potency [16] | Potency [17] | Potency [18] | outcome [19]

CN(C)C(=O)Cl
inactive: Potency [1] > 92 µM | Potency [2] > 92 µM | Potency [3] | outcome [4] | Potency [5] | Potency [7] | Potency [8] | Potency [9] | Potency [10] | Potency [11] | Potency [12] | Potency [13] | Potency [14] | Potency [16] | Potency [17] | Potency [18] | outcome [19]

C=CC#N
inactive: Potency [2] > 92 µM | Potency [3] | outcome [4] | Potency [5] | Potency [6] | Potency [7] | Potency [8] | Potency [9] | Potency [10] | Potency [11] | Potency [12] | Potency [13] | Potency [14] | activation [15] -2.66% | Potency [16] | Potency [17] | Potency [18] | outcome [19]

BrCC(Br)C1CCC(Br)C(Br)C1 (stereo not given)
inactive: Potency [1] > 92 µM | Potency [2] > 92 µM | Potency [3] | outcome [4] | Potency [6] | Potency [7] | Potency [8] | Potency [10] | Potency [11] | Potency [12] | Potency [13] | Potency [14] | activation [15] -5.49% | Potency [16] | Potency [17] | Potency [18]

N#C/C(N)=C(/N)C#N
inactive: Potency [1] > 92 µM | Potency [2] > 92 µM | Potency [3] | outcome [4] | Potency [5] | Potency [6] | Potency [7] | Potency [8] | Potency [9] | Potency [10] | Potency [11] | Potency [12] | Potency [13] | Potency [14] | activation [15] 1.55% | Potency [16] | Potency [17] | Potency [18] | outcome [19]

OC[P+](CO)(CO)CO
active: Potency [5] 15.8 µM | Potency [7] 39.8 µM | Potency [8] 31.6 µM | Potency [9] 12.6 µM | Potency [11] 20 µM | Potency [12] 12.6 µM | Potency [13] 7.94 µM
inactive: Potency [2] > 92 µM | Potency [3] | outcome [4] | Potency [6] | Potency [14] | activation [15] 4.85% and 1.14% | Potency [17] | Potency [18]

CCOC(=O)C1OC1(C)c1ccccc1 (stereo not given)
inactive: Potency [1] > 92 µM | Potency [3] | Potency [5] | Potency [6] | Potency [8] | Potency [9] | Potency [11] | Potency [12] | Potency [14] | activation [15] -3.07% | Potency [16] | Potency [17] | Potency [18]

COc1c(C(C)(C)C)cc([N+](=O)[O-])c(C)c1[N+](=O)[O-]
inactive: Potency [1] > 92 µM | Potency [2] > 92 µM | Potency [3] | outcome [4] | Potency [5] | Potency [6] | Potency [7] | Potency [8] | Potency [9] | Potency [10] | Potency [11] | Potency [12] | Potency [13] | Potency [14] | activation [15] -1.58% | Potency [16] | Potency [17] | Potency [18] | outcome [19]

COC(=O)c1ccccc1N
inactive: Potency [1] > 92 µM | Potency [3] | outcome [4] | Potency [5] | Potency [6] | Potency [7] | Potency [8] | Potency [9] | Potency [10] | Potency [12] | Potency [14] | activation [15] -1.42% | Potency [16] | Potency [17] | Potency [18] | outcome [19]

CCN(CC)N=O
inactive: Potency [2] > 92 µM | Potency [3] | outcome [4] | Potency [5] | Potency [6] | Potency [7] | Potency [8] | Potency [9] | Potency [10] | Potency [11] | Potency [12] | Potency [13] | Potency [14] | activation [15] -1.39% | Potency [16] | Potency [17] | Potency [18] | outcome [19]

Source: PubChem BioAssay (NCATS)
